From ChEMBL document CHEMBL2218924, “A broad activity screen in support of a chemogenomic map for kinase signalling research and drug discovery” (Biochem J, 2013) come the findings set out here.

SMILES strings stand for the structures.

Test [1] concerns the target Tyrosine-protein kinase SYK (Homo sapiens) (UniProt P43405). The note with it: at 10 µM.
Test [2] concerns the target T1, Mitogen-activated protein kinase kinase kinase 7 (Homo sapiens) (UniProt O43318).
T1 sequence (whole entry): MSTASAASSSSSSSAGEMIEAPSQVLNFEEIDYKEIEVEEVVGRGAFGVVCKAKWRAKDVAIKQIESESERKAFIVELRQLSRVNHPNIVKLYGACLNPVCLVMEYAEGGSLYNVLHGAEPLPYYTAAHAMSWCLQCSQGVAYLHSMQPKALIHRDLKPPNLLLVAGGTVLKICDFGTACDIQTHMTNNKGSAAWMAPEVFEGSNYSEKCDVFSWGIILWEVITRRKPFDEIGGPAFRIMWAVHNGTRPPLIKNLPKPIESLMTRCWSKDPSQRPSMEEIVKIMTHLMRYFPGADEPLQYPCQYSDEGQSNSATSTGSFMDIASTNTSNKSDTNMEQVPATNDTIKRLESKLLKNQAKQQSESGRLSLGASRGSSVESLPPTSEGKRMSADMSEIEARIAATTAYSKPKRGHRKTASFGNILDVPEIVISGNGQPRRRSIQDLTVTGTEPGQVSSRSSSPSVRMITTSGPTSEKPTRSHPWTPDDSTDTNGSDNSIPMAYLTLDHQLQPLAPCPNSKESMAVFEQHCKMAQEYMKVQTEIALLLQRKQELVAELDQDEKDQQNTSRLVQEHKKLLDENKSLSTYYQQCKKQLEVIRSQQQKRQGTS
The note with it: at 1 µM.

Test [3] has as its target T1, Mitogen-activated protein kinase kinase kinase 7 (Homo sapiens). The note with it: at 10 µM.
In test [4] the target is T2, Serine/threonine-protein kinase TAO1 (Homo sapiens) (UniProt Q7L7X3).
T2 sequence (whole entry): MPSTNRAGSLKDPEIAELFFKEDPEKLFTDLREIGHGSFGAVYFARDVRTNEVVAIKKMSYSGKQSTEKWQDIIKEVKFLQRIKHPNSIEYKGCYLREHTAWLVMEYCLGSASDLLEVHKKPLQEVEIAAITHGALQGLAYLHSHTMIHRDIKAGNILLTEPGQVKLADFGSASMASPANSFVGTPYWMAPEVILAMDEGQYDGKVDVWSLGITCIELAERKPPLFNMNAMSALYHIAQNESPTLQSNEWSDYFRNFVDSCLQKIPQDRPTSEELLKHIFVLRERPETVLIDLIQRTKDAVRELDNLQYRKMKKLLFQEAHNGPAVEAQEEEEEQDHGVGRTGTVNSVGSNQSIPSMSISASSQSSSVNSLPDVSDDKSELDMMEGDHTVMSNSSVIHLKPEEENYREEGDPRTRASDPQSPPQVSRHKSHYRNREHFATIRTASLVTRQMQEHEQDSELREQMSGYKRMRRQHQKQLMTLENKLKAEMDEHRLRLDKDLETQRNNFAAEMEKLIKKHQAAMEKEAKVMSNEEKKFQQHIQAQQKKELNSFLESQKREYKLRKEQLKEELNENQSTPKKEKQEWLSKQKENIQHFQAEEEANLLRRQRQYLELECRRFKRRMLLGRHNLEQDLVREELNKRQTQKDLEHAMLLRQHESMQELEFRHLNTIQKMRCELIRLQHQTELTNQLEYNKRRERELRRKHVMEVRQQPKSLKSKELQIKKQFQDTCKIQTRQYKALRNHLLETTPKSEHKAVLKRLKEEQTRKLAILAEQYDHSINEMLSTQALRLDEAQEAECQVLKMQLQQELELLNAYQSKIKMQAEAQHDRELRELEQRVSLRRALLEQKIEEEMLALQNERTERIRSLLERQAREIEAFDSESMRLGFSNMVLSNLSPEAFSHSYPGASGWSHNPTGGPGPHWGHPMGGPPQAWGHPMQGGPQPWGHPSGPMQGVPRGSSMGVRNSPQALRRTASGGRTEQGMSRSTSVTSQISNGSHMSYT
Conditions: at 1 µM.

Test [5] deals with T2, Serine/threonine-protein kinase TAO1 (Homo sapiens). The note with it: at 10 µM.
Test [6] deals with T3, Serine/threonine-protein kinase TAO2 (Homo sapiens) (UniProt Q9UL54).
T3 sequence (whole entry): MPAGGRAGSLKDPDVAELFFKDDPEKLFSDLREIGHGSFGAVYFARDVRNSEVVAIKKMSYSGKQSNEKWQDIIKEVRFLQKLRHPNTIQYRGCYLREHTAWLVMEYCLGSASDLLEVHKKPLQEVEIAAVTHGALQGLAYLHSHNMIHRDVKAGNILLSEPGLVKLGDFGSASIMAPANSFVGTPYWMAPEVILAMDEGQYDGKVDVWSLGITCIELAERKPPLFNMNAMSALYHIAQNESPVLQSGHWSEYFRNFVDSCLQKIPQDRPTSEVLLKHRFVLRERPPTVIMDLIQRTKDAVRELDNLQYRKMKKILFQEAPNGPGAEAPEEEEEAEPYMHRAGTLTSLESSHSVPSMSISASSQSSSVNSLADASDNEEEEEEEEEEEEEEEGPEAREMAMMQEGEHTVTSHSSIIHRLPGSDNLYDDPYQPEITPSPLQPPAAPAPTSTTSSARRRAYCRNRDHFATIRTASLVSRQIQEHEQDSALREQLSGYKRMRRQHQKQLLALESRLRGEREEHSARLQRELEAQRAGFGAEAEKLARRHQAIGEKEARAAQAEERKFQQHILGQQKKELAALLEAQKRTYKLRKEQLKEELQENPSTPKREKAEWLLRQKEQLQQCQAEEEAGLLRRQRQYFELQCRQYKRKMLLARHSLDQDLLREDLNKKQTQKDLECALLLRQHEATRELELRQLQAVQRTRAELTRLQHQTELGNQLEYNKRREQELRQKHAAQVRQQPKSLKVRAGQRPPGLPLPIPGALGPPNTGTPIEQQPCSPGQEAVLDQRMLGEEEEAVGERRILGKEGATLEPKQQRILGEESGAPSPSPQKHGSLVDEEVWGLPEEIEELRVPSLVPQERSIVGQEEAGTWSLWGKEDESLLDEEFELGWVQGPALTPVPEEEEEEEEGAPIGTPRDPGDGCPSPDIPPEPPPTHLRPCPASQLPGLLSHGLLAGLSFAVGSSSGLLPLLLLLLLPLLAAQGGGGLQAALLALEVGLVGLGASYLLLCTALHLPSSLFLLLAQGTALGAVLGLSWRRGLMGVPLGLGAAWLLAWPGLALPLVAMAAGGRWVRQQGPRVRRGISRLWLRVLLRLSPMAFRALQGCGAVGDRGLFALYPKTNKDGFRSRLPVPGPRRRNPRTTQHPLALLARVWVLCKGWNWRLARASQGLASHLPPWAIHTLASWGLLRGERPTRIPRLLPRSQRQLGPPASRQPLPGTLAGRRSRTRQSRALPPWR
The note with it: at 10 µM.

The target of test [7] is T4, Serine/threonine-protein kinase TAO3 (Homo sapiens) (UniProt Q9H2K8).
T4 sequence (whole entry): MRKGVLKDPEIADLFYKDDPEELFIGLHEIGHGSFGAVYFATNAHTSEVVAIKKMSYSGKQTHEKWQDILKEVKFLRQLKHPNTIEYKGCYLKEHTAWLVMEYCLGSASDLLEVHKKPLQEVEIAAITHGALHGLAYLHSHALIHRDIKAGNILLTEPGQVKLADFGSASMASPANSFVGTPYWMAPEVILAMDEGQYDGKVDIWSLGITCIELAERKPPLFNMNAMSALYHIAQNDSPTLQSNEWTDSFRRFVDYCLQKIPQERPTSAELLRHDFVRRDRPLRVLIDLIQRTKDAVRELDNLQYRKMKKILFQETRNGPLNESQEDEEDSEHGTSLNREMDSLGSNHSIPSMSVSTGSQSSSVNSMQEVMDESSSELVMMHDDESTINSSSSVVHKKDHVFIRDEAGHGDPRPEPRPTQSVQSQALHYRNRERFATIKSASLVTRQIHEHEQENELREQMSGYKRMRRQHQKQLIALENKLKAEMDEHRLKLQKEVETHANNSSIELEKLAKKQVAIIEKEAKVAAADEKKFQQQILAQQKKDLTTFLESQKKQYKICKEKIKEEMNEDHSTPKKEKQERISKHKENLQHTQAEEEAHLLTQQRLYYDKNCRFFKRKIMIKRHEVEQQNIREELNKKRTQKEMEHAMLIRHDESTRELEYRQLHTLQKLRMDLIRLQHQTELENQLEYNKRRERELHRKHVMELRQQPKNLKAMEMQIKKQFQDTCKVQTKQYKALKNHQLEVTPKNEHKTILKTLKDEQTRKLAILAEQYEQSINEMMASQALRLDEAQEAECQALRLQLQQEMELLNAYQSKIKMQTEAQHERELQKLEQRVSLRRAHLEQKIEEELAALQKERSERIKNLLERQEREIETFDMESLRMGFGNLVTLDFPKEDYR
The note with it: at 10 µM.

Test [8] addresses T5, Serine/threonine-protein kinase TBK1 (Homo sapiens) (UniProt Q9UHD2).
T5 sequence (whole entry): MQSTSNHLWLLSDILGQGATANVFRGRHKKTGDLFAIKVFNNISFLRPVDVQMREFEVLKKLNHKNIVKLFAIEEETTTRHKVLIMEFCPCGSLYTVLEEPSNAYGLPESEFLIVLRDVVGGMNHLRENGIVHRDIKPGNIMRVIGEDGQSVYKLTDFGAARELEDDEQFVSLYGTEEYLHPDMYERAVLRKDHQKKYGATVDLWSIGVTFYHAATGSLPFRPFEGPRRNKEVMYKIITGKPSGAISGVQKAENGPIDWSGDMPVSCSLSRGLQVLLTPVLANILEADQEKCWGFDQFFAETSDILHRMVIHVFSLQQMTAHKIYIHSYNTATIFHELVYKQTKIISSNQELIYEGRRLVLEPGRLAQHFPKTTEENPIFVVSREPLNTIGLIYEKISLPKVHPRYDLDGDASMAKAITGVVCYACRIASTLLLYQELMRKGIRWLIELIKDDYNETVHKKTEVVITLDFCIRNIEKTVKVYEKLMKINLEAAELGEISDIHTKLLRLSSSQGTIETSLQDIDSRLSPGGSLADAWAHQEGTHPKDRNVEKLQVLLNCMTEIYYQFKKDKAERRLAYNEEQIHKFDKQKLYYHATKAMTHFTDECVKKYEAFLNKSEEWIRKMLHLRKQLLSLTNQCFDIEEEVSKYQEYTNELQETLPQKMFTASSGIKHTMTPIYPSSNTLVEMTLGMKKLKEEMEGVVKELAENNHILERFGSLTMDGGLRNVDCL
Conditions: at 1 µM.

Test [9] has as its target T5, Serine/threonine-protein kinase TBK1 (Homo sapiens). The note with it: at 10 µM.
The target in test [10] is T6, Inhibitor of nuclear factor kappa-B kinase subunit alpha (Homo sapiens) (UniProt O15111).
T6 sequence (whole entry): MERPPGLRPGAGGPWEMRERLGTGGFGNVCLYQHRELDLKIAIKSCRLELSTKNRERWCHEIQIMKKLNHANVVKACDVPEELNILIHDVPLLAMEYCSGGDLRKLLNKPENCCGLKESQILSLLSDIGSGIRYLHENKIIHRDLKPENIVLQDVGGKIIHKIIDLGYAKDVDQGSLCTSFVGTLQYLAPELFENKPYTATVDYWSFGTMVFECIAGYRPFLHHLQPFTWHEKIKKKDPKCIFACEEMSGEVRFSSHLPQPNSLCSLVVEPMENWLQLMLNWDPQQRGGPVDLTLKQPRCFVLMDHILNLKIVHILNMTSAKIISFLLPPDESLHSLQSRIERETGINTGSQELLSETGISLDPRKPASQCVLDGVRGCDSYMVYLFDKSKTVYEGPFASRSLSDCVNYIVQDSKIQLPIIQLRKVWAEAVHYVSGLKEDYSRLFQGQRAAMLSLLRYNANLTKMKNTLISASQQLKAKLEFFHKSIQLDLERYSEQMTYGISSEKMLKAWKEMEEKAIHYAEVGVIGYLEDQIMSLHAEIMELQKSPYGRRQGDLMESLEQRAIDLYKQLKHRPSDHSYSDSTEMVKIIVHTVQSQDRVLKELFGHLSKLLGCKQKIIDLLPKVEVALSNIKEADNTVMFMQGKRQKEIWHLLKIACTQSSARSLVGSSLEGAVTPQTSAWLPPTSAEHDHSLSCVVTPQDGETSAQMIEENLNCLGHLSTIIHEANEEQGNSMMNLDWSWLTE
Conditions: at 10 µM.

Test [11] has as its target Insulin receptor (Homo sapiens) (UniProt P06213). The note with it: at 1 µM.

Insulin receptor (Homo sapiens), sequence (P06213 28-758 limits assumed): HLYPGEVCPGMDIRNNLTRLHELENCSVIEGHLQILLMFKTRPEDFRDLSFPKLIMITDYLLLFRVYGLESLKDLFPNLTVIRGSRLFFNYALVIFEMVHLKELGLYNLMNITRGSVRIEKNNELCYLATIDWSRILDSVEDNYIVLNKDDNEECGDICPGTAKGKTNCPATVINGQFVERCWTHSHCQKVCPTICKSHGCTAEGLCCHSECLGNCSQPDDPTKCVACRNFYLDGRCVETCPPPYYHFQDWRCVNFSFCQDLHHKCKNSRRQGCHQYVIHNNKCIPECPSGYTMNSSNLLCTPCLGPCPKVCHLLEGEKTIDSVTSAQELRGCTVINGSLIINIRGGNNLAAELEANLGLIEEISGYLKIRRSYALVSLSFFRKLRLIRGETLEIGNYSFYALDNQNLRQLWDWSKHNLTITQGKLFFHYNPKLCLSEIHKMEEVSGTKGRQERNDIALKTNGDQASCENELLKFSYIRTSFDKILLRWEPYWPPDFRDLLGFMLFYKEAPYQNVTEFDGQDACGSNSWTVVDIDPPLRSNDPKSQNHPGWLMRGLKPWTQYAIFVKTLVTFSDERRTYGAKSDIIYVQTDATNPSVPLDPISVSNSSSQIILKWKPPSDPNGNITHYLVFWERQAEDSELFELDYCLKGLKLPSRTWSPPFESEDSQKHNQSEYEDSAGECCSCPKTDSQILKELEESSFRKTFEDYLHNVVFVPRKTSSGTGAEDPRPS
Insulin receptor (Homo sapiens), sequence (P06213 763-1382 limits assumed): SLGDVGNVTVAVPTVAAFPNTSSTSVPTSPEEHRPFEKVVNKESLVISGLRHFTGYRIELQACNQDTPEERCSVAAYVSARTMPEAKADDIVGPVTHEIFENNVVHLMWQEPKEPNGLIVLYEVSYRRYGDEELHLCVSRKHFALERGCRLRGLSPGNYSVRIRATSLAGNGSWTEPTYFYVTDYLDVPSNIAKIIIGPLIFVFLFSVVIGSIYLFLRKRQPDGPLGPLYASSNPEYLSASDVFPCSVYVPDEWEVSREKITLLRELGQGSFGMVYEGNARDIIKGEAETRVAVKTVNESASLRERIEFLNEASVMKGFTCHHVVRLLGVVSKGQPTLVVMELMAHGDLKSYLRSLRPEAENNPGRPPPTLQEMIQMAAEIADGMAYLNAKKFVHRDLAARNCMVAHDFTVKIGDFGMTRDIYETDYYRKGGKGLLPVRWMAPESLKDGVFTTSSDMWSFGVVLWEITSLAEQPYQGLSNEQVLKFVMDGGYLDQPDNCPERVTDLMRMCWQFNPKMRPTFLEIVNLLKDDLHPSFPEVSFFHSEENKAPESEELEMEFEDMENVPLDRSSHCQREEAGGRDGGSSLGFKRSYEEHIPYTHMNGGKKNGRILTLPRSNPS

In the case of `CSc1nc(-c2ccc(F)cc2)c(-c2ccnc(NC(C)c3ccccc3)c2)[nH]1` (stereo unspecified), the residual activity in [1] is 75%; in test [2] it was 101%; in test [3] it was 93%; in [4], 102%; in test [5], 83%; in [6], 83%. Further, the residual activity in [7] was 91%; in [8] it was 102%; in test [9], 77%; in [10], 95%; in test [11] it was 126%.
